# Bioassay records deposited in PubChem BioAssay by National Center for Advancing Translational Sciences (NCATS).
# Compounds with a hit are over-represented: about 10% of the library has one in this group of screens.
# G9a inh – G9a (human) methyltransferase inhibition | Q96KQ7 | G9a H3K9 monomethylation, AlphaScreen, 2 h | Potency, µM (highest dose often 102 µM), without a hit: at the top dose activity, negative = inhibition, hits mostly inhibitors | 350,000 tested, 8.8% active | AID 504332; also: potency is read from the fitted curve at half-maximal effect; % is scaled to controls: 0 for no effect and ±100 for the full control effect; nearly all actives have a fitted effect of over 75% in size
#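 Compounds were preincubated with 20 nM G9a for 15 min, after which biotinylated H3K9 peptide (500 nM) and SAM (20 uM) started a 2 h room-temperature reaction. Monomethylated product was quantified by antibody-based AlphaScreen chemiluminescence.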
# BAZ2B block – blocks human BAZ2B; 360,000 tested, 4.4% active; Potency, µM (doses to about 114 µM), for the others: at the top dose activity change, negative = inhibition, usual class: inhibitors; AlphaScreen BAZ2B-H3K14Ac peptide displacement; also: potency is read from the fitted curve at half-maximal effect; % is scaled to controls: 0 for no effect and ±100 for the full control effect; nearly all actives have a fitted effect of over 60% in size
#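 Compounds, titrated to a top concentration of 110 uM, were incubated 30 min at room temperature with preformed BAZ2B/acetyl-K14 H3 peptide complex (50 nM each). Proximity signal was measured by AlphaScreen after 20 min with beads.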
# HP1b chromo inh – inhibitors of HP1-beta chromodomain binding to methylated histone tails. AlphaScreen HP1-beta / biotin-H3K9me3 peptide binding. P83916. AID 540317. Potency, µM (series often up to 114 µM), for the others: at the top dose activity change, negative = inhibition, most hits filed as inhibitors. 390,000 tested, 0.56% active; also: potency is read from the fitted curve at half-maximal effect; nearly all actives have a fitted effect of over 70% in size
#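 Compound inhibition of the preformed complex between 50 nM HP1-beta and 50 nM biotinylated H3K9me3 peptide was read by AlphaScreen. Buffer was PBS pH 7.4 with 0.01% Tween-20. Incubations ran 30 min at room temperature, with 10 ug/mL donor/acceptor beads.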
# JMJD2A Tudor – JMJD2A Tudor domain (human) inhibition; 390,000 tested, 4.4% active; AID 504339; AlphaScreen JMJD2A-Tudor / H3K4me3 peptide binding; O75164; Potency, µM (series often up to 114 µM), for inactives: at the top dose activity change, negative = inhibition, most hits filed as inhibitors; also: potency is read from the fitted curve at half-maximal effect; % is scaled to controls: 0 for no effect and ±100 for the full control effect; nearly all actives have a fitted effect of over 50% in size
# Target sequence (O75164 whole entry, looked up, the tested form may be a part): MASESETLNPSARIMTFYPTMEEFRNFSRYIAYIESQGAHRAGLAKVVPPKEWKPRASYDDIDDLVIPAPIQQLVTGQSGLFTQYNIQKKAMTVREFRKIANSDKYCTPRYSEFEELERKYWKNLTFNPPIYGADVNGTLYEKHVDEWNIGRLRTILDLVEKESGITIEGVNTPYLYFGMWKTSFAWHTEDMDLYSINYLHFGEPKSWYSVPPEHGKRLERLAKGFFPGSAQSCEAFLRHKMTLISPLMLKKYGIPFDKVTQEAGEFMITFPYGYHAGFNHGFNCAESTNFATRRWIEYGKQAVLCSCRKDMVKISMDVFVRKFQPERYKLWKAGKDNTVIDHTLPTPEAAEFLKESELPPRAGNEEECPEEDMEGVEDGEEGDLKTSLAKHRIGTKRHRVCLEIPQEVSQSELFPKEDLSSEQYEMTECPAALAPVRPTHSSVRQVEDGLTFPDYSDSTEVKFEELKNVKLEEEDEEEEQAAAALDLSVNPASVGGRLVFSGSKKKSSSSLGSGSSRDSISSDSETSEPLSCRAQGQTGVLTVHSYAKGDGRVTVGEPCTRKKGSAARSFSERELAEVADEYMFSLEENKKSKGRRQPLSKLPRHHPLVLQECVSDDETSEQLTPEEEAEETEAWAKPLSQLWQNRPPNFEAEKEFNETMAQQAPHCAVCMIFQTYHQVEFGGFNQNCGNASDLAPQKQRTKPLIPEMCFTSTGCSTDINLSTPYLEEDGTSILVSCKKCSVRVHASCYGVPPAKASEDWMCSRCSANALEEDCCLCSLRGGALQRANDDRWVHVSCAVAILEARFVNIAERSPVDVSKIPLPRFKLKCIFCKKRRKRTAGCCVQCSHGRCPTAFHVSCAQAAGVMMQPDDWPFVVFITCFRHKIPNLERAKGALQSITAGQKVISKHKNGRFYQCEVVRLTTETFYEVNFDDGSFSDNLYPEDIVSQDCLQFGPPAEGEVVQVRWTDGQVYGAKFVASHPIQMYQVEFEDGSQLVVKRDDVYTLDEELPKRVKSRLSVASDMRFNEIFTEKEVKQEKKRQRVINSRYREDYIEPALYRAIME
# Six1-Eya2 inh – Six1/Eya2 interaction inhibition; activity change, % (concentration not given with the values); 360,000 tested, 0.56% active; AID 651725; AlphaScreen GST-Six1/His-Eya2 binding, biochemical; stronger effect = lower value; in the data active = activity change below about -65%; inconclusive = mostly about -30% to -63%; also: % is scaled to controls: 0 for no effect and ±100 for the full control effect
#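 Six1/Eya2 binding was read as AlphaScreen signal after compounds were pinned into GST-Six1 plus His-tagged Eya2 (5X stock 250/500 nM) in pH 8.0 Tris/NaCl/TCEP buffer, beads added, then incubated 1 h, 37 C, dark.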
# CtBP-E1A inh – blocks the CtBP interaction with E1A; AlphaScreen GST-E1A/His-CtBP binding, 1536-well; stronger effect = lower value; activity change, % (no concentration beside the values); 340,000 tested, 0.49% active; in the data active = activity change below about -65%; inconclusive = mostly about -30% to -63%; also: % is scaled to controls: 0 for no effect and ±100 for the full control effect
#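 Homogeneous bead-based format: GST-tagged E1A captured on glutathione donor beads, His-tagged CtBP on nickel acceptor beads; compounds precede bead addition by 2 h at 37 °C.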
# Numbers without * were called inactive; ? = inconclusive; / = no result shown; ! = not active in a repeat; [ ] = remark or other dose. Unless noted, calls follow the shape of the dose curve; as a rule, active = well fitted inhibition curve with a large enough effect; inconclusive = small, poorly fitted or top-dose-only effect; inactive = no such curve, though single readings can be large or run the other way.
SMILES,G9a inh,BAZ2B block,HP1b chromo inh,JMJD2A Tudor,Six1-Eya2 inh,CtBP-E1A inh
Nn1c(-c2ccco2)n[nH]c1=S,8.9µM*,50µM*,?,7.1µM*,-1,-22
CCCOc1ccc(-c2nc(C#N)c(N3CCN(CC)CC3)o2)cc1,?,40µM*,50µM*,?,-23,-18
COc1cc(S(=O)(=O)NCc2ccc(F)cc2)ccc1-n1cnnn1,3%,-1%,6%,-9%,9,8
O=C(/C=C\c1ccccc1OC(=O)c1ccccc1F)c1cc2ccccc2o1,45µM*,-31%,-13%,-36%,-12,-21
O=C1Nc2ccc(C(F)(F)F)cc2N2CCCC12 (configuration not stated),11µM*,-2%,/,/,/,/
CC(C)(CN1CCCC1)NS(=O)(=O)c1ccc(Cl)cc1,5%[12.7 µM],6%,0%,0%,-5,-4
Nc1ccc(CSc2ccccc2)cc1,/,/,-4%[57 µM],-31%,9,-11
Clc1cccc(CN2CCCCCC2)c1Cl,20µM*,?,?,0.71µM*,-14,6
COc1ccccc1N1C(=S)N=C(Nc2c(C)cccc2C)C12CCCC2,10%,-19%,-2%,-28%,5,-2
CCCCN(Cc1ccco1)S(=O)(=O)c1ccc(-c2ccc(=O)[nH]n2)s1,-5%,-24%,-5%,?,-8,-11
COC1=C(Nc2ccccc2)C(=O)c2ccccc2C1=O,11µM*,14µM*,35µM*,14µM*,-83*,-67*
Cc1c(NC(=O)c2cc(-c3ccc(F)cc3)on2)c(=O)n(-c2ccccc2)n1C,-8%[59 µM],1%,4%,79µM*!,5,10
Cc1ccc(O)cc1,6%[2.33 µM],/,/,/,/,/
CCOc1ccc(S(=O)(=O)N2CCC(C(=O)N3CCCCCC3)CC2)cc1C,32%,-20%,46%,-8%,-5,-3
CN(c1ccc(OCC(=O)NC2CCC(O)CC2)cc1)S(=O)(=O)c1ccc(Cl)cc1 (configuration not stated),/,/,22%,-11%,-1,0
C[n+]1ccc(/C=C/c2c[nH]c3ccc(F)cc23)cc1,?,-3%,57%,14%,4,0
COc1cc(-c2csc(NC3CCCCC3)n2)cc(OC)c1OC,25µM*,?,-14%,?,5,-19
CCn1c(SCC(=O)N2CCN(c3ccc(Cl)cc3)CC2)nc2ccccc2c1=O,2µM*,50µM*,-19%,-32%,8,4
O=S(=O)(c1ccc2c(c1)OCCO2)N1CCN(S(=O)(=O)c2cc(F)c(F)cc2F)CC1,/,/,/,0%,/,/
COc1ccccc1NC(=O)CC(NCc1ccccc1)C(=O)O (configuration not stated),?,?,-9%,11µM*,3,6
COc1cccc(CN2CCCC(N3CCc4ccccc4C3)C2)c1O (configuration not stated),?,-22%,13%,-21%,0,-3
CCNC(=O)CCSc1nc(C)cc(C)n1,3.5µM*,0%,10%,?,18,-9
O=C(CCS(=O)(=O)c1ccccc1)Nc1nc2cc3c(cc2s1)OCO3,?,71µM*,38%,-6%,0,7
Cc1ccc(-c2nn(-c3ccc(F)cc3)cc2C(=O)N(C)CC(=O)Nc2ccc(N3CCOCC3)cc2)cc1,40µM*,-5%,10%,-6%,-11,1
CC(=O)Nc1ccc(Nc2nc3ccc(C)cc3n3nnnc23)cc1,-5%[59 µM],-5%,30%,6%,/,/
SMILES,G9a inh,BAZ2B block,HP1b chromo inh,JMJD2A Tudor,Six1-Eya2 inh,CtBP-E1A inh
CC(=O)c1c(C)nn(CCC(=O)O)c1C,-41%,-3%,?,40µM*,4,2
Nc1ncnc(Oc2cccc3cccnc23)c1[N+](=O)[O-],?,45µM*,31%,-1%,-67*,-13
O=C(OC1CC2CC1[C@H]1CCCCN1C2=O)N1CCC(c2ccccc2)CC1 (some centres not stated),/,/,/,/,2,-2
COC1=C(Nc2ccc(C)cc2)C(=O)c2ccccc2C1=O,8.9µM*,7.9µM*,16µM*,10µM*,-86*,-90*
COc1ccccc1CN1CCN(C(=O)c2cccc3ccccc23)CC1,/,/,?,20µM*,-6,-5
CCN1CCn2c3c(c4cccc(C)c42)CCCC31 (configuration not stated),71µM*,?,-7%,?,-2,-15
CCC(C)n1c(S(=O)(=O)O)nc2ccccc21 (configuration not stated),79µM*,?,33%,-13%,4,6
CC(C)n1c2ccccc2c2nnc(SCC(=O)Nc3ccccc3C(=O)O)nc21,?,/,?,2%[11.4 µM],-5,/
N=c1c[n+](N2CCOCC2)[n-]o1,8.9µM*!,50µM*,2%,56µM*,6,-5
CCOC(=O)c1c(NC(=S)Nc2ccccc2)sc(C)c1C,?,3%,-25%,-6%,-3,25
COc1ccc(-c2csc(NC(=O)c3ccoc3C)n2)cc1,50µM*,?,0%,-14%,-3,-6
CCN(CC)c1ccc(NC(=S)NCC2CCCO2)cc1 (configuration not stated),?,45µM*,?,?,-27,-9
CCOC(=O)c1cc(C#N)c(SCC(=O)Nc2ccc(C(C)=O)cc2)[nH]c1=O,?,-24%,20%,2%,-11,-9
NC(=O)COC(=O)/C=C/c1ccccc1[N+](=O)[O-],-5%,-29%,-7%,-29%,5,4
COc1ccc(N2CCN(S(=O)(=O)c3ccc(F)c(C(=O)Nc4ccccc4Cl)c3)CC2)cc1,6%[59 µM],-2%,-4%,-16%,/,/
CC(C)(C)NC(=O)CSc1nc(-c2ccccc2)c(-c2ccccc2)[nH]1,16%[12.7 µM],4%,32%,-19%,-15,-10
Cn1ncc(Cl)c1C(=O)Nc1cccc(Cl)c1,2.8µM*,13%,-20%,89µM*,1,7
CNc1nc(-c2c(C)[nH]c3ccc(OC)cc23)cs1,40µM*,50µM*,-3%,?,2,-11
CCCCc1ccc(NC(=O)c2cc(-c3ccc(C)c(F)c3)on2)cc1,-10%[59 µM],-7%,1%,-24%,/,/
N=C1/C(=C\c2ccc(OC(=O)c3ccccc3)cc2)C(=O)N=C2SC(N3CCOCC3)=NN12,?,?,-7%,?,-10,-25
CCOC(=O)c1[nH]c(C)c(CCC(=O)Nc2ccccc2OCC)c1C,-27%[59 µM],-1%,6%[57 µM],-28%,/,/
O=C(CCOc1ccccc1)N1CCN(S(=O)(=O)c2cccs2)CC1,?,3%,10%,-14%,21,-5
CC(C)(C)NCC(O)c1ccc(O)c(CO)c1 (configuration not stated),3%[59 µM],/,/,/,/,/
COc1ccccc1NC(=O)CSc1ccc(-c2ccccn2)nn1,3%,3.2µM*,23%,3.5µM*,-89*,-90*
